The values below come from the OligoGym collection.
Also: reference of the scale not given here.

In one test the target is GGH. Description: pooled miR-30 sensor sort-seq; sequence = guide strand. The settings on record: shRNA.
For the sequence TTCTCTGTAAGATCCAGCCTTA, the sensor-assay potency score (higher = more potent) is -0.166.

Take TTTCTCTGTAAGATCCAGCCTT: the sensor-assay potency score (higher = more potent) is -0.286.

With TTTAACTTTTCATTCATTGTAA, the sensor-assay potency score (higher = more potent) turned out to be 0.207.

Turning to ATACTGGATACTTATATCCTTC, the sensor-assay potency score (higher = more potent) is -0.969.

Regarding TATTTCATAGTCTTTCTCTGTA, the sensor-assay potency score (higher = more potent) came out at 0.438.

Consider AAATTCTGGAACATTCTGCTGT, for which the sensor-assay potency score (higher = more potent) was 0.666.

As to TTAGCATAATCTGAGCGTCTGA, the sensor-assay potency score (higher = more potent) was -0.339.

Take TAAGACATTGAAAAACTTCTTT: the sensor-assay potency score (higher = more potent) was -0.164.

Turning to TGAACTGATAAATCAATGCTTT, the sensor-assay potency score (higher = more potent) was -0.538.

Take TTAATAAGCACTCTCCACTAAT: the sensor-assay potency score (higher = more potent) is -1.04.

Take TTGAAAAACTTCTTTAACTTTT: the sensor-assay potency score (higher = more potent) is -0.924.

As to TTGACCTCCAGTGAAGTTCAGC, the sensor-assay potency score (higher = more potent) is -0.539.

Another test concerns the target GH2. Described as above. The settings on record: shRNA.
TCAAACTTGCTGTAGGACTGAT returned a sensor-assay potency score (higher = more potent) of 0.205.

Take TAGGTTAGATTTCTGCTGCGTT: the sensor-assay potency score (higher = more potent) is 0.0139.

Regarding AAGGTGTTGGAATAGACTCTGA, the sensor-assay potency score (higher = more potent) is -0.802.

As to TTCTTCAAACTCCTGATAGGTG, the sensor-assay potency score (higher = more potent) was -0.633.

For the sequence ATAGGTGTCATATGCCAGCTGG, the sensor-assay potency score (higher = more potent) is -0.725.

The sequence TTCTGCTGCGTTTTCACCCTGT had a sensor-assay potency score (higher = more potent) of 0.325.

Consider TTAAACTCCTGATAGGTGTCAT, for which the sensor-assay potency score (higher = more potent) was -0.0284.

As to TAGACTCTGAGAAGCAGAGGGA, the sensor-assay potency score (higher = more potent) amounted to 0.323.

TTGAGCAGTGCGTCATCGTTGT displayed a sensor-assay potency score (higher = more potent) of 0.36.

For TAAACTCCTGATAGGTGTCATA, the sensor-assay potency score (higher = more potent) is -1.52.
